Common to all, as to test: Euclidean distance of Cell Painting phenotypic profile (signed KS, 77 features) to DMSO centroid (dimensionless distance); 5 or 10 uM (library dependent); higher = stronger phenotypic change vs DMSO (phenoactivity)
Holding throughout (conditions): 48 h

In one assay the test system is 786-O. An outline of the steps: (§1)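 Stained cells were imaged confocally at 20X with 9 fields per well, after 48 h of exposure to library compounds at 10 or 5 uM (set by library; 0.1% DMSO final). The cells were five cancer lines and a healthy fibroblast line. From the images, Harmony extracted 77 features, each expressed as a signed Kolmogorov-Smirnov statistic relative to same-plate vehicle wells. Phenoactivity is measured as Euclidean distance to the median vehicle profile, using plate-position-corrected, correlation-weighted profiles averaged across replicates at the top dose.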

The test system of another assay is A549. An outline of the steps: as §1
Another assay has as its system DU145. The gist of the method: as §1
For a further assay, the system named is FB. An outline of the steps:
as §1

The test system of a further assay is HEPG2. The gist of the method: as §1
Another assay concerns OVCAR4. An outline of the steps:
as §1

Where a name gives a salt, the structure may show the parent alone.

For the molecule `CN(C)CCC=C1c2ccccc2COc2ccccc21` [Doxepin HCl], the Euclidean distance in the assay with 786-O was 1.22; in the assay with A549, 1.14; with DU145, 1.36; in the assay on FB it was 1.45; in the assay on HEPG2, 0.967; with OVCAR4, 2.09.

Consider `CCN(CC)CC(=O)Oc1ccc(NC(C)=O)cc1` [Propacetamol hydrochloride], for which the Euclidean distance in the assay on 786-O turned out to be 1.3; in the assay on A549, 0.77; with DU145, 1.22; in the assay with FB, 0.897; with HEPG2, 1.14; with OVCAR4, 1.47.

For the molecule `O=C1c2ccccc2C(=O)c2c1ccc(O)c2O` [Alizarin], the Euclidean distance came out at 1.65 in the assay with 786-O; 1.45 in the assay with A549; 1.35 in the assay with DU145; 1.58 with FB; 1.48 in the assay with HEPG2; 1.07 in the assay with OVCAR4.

For the molecule `CN1CCN2c3ccccc3Cc3ccccc3C2C1` (centres undefined) [Mianserin HCl], the Euclidean distance with 786-O turned out to be 2.29; in the assay with A549, 2.41; in the assay on DU145, 0.876; with FB, 2.86; in the assay with HEPG2 it was 1.34; with OVCAR4 it was 2.29.

`NC(=O)Cc1cccc(C(=O)c2ccccc2)c1N` [Nepafenac]: the Euclidean distance was determined as 1.03 in the assay on 786-O; 1.31 in the assay with A549; 2.96 in the assay on DU145; 1.25 in the assay with FB; 1.14 in the assay on HEPG2; 0.874 with OVCAR4.

Turning to `CCCCCCCCCC(=O)CC(O)S(=O)(=O)O` (centres undefined) [Sodium Houttuyfonate], the Euclidean distance with 786-O came out at 1.45; with A549, 0.727; with DU145, 1.5; with FB, 0.985; in the assay on HEPG2, 1.06; with OVCAR4, 1.66.

Take `O=C(Cc1ccc(-c2ccc(OCCN3CCOCC3)cc2)cn1)NCc1ccccc1`: the Euclidean distance in the assay on 786-O is 3.21; in the assay with A549, 3.15; in the assay with DU145, 4.51; with FB it was 2.74; in the assay on HEPG2 it was 3.85; in the assay on OVCAR4, 2.99.

Take `CCC/N=C1\S/C(=C\c2ccc(OC[C@H](O)CO)c(Cl)c2)C(=O)N1c1ccccc1C` [Ponesimod]: the Euclidean distance came to 1.96 in the assay with 786-O; 1.39 in the assay on A549; 0.669 with DU145; 1 with FB; 1.32 in the assay on HEPG2; 1.26 in the assay on OVCAR4.

As to `COc1cc(C(=O)OCCCCNC(=N)N)cc(OC)c1O` [Leonurine], the Euclidean distance in the assay with 786-O was 1.19; with A549, 0.869; in the assay with DU145, 0.698; with FB, 1.29; in the assay on HEPG2, 0.641; with OVCAR4, 0.953.

For the molecule `CC(=O)O[C@H]1C[C@@H]2CC[C@@H]3[C@H](CC[C@@]4(C)[C@H]3C[C@H]([N+]3(C)CCCCC3)[C@@H]4OC(C)=O)[C@@]2(C)C[C@@H]1N1CCCCC1` [Vecuronium Bromide], the Euclidean distance worked out at 1.85 in the assay on 786-O; 1.53 in the assay on A549; 1.34 in the assay with DU145; 1.07 in the assay with FB; 0.966 in the assay on HEPG2; 1.28 in the assay on OVCAR4.

With `Nc1nc2[nH]cc(CCc3ccc(C(=O)N[C@@H](CCC(=O)O)C(=O)O)cc3)c2c(=O)[nH]1` [Pemetrexed Disodium Hydrate], the Euclidean distance with 786-O was 2.12; with A549 it was 2.97; in the assay on DU145, 1.28; with FB, 0.937; in the assay on HEPG2 it was 2.46; with OVCAR4 it was 2.8.

Regarding `Nc1cc(C(Cl)=C(Cl)Cl)c(S(N)(=O)=O)cc1S(N)(=O)=O` [Clorsulon], the Euclidean distance in the assay with 786-O turned out to be 1.15; in the assay with A549, 0.636; in the assay on DU145, 0.797; with FB, 0.676; with HEPG2, 0.743; in the assay on OVCAR4, 1.18.

Take `C[S+]([O-])c1ccc(-c2nc(-c3ccc(F)cc3)c(-c3ccncc3)[nH]2)cc1` (centres undefined): the Euclidean distance stood at 1.84 with 786-O; 0.978 in the assay on A549; 1.1 in the assay on DU145; 1.03 in the assay with FB; 2.4 in the assay on HEPG2; 1.33 in the assay with OVCAR4.

As to `O=C(CCCCCN1C(=O)c2cccc3cccc(c23)C1=O)NO` [Scriptaid], the Euclidean distance worked out at 3.19 with 786-O; 3.02 with A549; 2.28 in the assay with DU145; 3.75 in the assay on FB; 2.92 in the assay on HEPG2; 3.33 with OVCAR4.

On to `Cc1cc(Nc2ncnc3ccc(NC4=NC(C)(C)CO4)cc23)ccc1Oc1ccn2ncnc2c1` [Irbinitinib (ARRY-380. ONT-380)], for which the Euclidean distance with 786-O was 1.56; with A549, 1.62; in the assay with DU145 it was 1.3; in the assay on FB it was 1.15; in the assay on HEPG2, 1.12; in the assay on OVCAR4, 1.29.

Take `O=C(O)c1ccc(Nc2ncc3c(n2)-c2ccc(Cl)cc2C(c2c(F)cccc2F)=NC3)cc1`: the Euclidean distance was determined as 2.83 in the assay with 786-O; 3.8 in the assay on A549; 2.7 in the assay on DU145; 2.34 in the assay with FB; 3.27 with HEPG2; 3.07 in the assay with OVCAR4.

As for `COc1ccc(-c2cc3c(C)nc(N)nc3n([C@H]3CC[C@H](OCCO)CC3)c2=O)cn1`, the Euclidean distance was found to be 4.94 with 786-O; 3.33 in the assay with A549; 2.31 in the assay on DU145; 4.31 in the assay with FB; 2.12 with HEPG2; 3.03 in the assay on OVCAR4.

In the case of `CCCCCCCCCCCCCCCCn1cc[n+](Cc2ccccc2)c1C`, the Euclidean distance in the assay with 786-O was determined as 3.58; in the assay on A549, 4.18; in the assay with DU145, 2.89; in the assay with FB it was 2.94; with HEPG2, 4.61; in the assay with OVCAR4 it was 4.19.

In the case of `Nc1ccc(S(=O)(=O)Nc2cnc3ccccc3n2)cc1` [Sulfaquinoxaline sodium], the Euclidean distance in the assay on 786-O amounted to 0.778; in the assay with A549, 0.727; in the assay on DU145 it was 1.65; in the assay on FB, 1.36; in the assay with HEPG2, 0.697; with OVCAR4, 0.684.

For the molecule `CNCCc1ccccn1` [Betahistine 2HCl], the Euclidean distance in the assay on 786-O worked out at 1.56; in the assay with A549 it was 0.851; in the assay with DU145, 1.21; in the assay with FB it was 0.822; in the assay on HEPG2, 0.61; in the assay on OVCAR4, 1.03.

On to `Nc1ccn(C[C@@H](CO)OCP(=O)(O)O)c(=O)n1` [Cidofovir], for which the Euclidean distance in the assay on 786-O stood at 1.22; with A549 it was 1.39; in the assay on DU145, 1.14; in the assay with FB, 0.855; in the assay with HEPG2 it was 0.834; in the assay on OVCAR4, 1.26.

Turning to `CC(N/C(=N\C#N)Nc1ccncc1)C(C)(C)C` (centres undefined) [Pinacidil], the Euclidean distance with 786-O turned out to be 1.01; in the assay with A549, 0.907; in the assay with DU145 it was 2.42; in the assay on FB it was 1.15; in the assay on HEPG2 it was 0.55; in the assay with OVCAR4, 1.54.

In the case of `CN1CCN(C(=O)c2cc3cc(Cl)ccc3[nH]2)CC1`, the Euclidean distance came out at 1.14 in the assay on 786-O; 0.827 in the assay on A549; 0.611 in the assay with DU145; 0.998 with FB; 0.507 with HEPG2; 1.17 in the assay with OVCAR4.

As to `CCCNc1nc(Nc2ccc(C#N)cc2)ncc1C#CCCCNC(=O)[C@H](C)N(C)C(=O)/C=C/CN(C)C`, the Euclidean distance with 786-O is 6.39; in the assay with A549, 4.68; with DU145, 5.29; with FB, 5.42; in the assay with HEPG2, 5; with OVCAR4, 5.67.

Values taken from the supplement of paper PMC10127200.
